PubChem BioAssay
For some assays here: Entries with a potency or affinity are not part of this list. Calls of active or inactive are those of the source. Unless noted, no rule for the calls is given here.

Legend:
[1] = antimalarial activity against Dd2 strain (AID 2302;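 active = growth inhibition above 50% at the single 2 µM test dose, taken to imply half-maximal potency below 2 µM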;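 also: 0% = DMSO untreated growth and 100% = chloroquine plus artemisinin killed control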); conditions: P. falciparum Dd2 in RBCs, LDH growth readout, 72 h; at 2 µM; hits give high values
[2] = human hepatoma cell viability loss – ATP luminescence, cytotoxicity control for P. falciparum antimalarial project, primary screen (AID 2303;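 active = inhibition above 50%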;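 also: 0% = DMSO wells and 100% = digitonin-killed cells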); conditions: HepG2 viability, 24-48 h, at 10 µM, hits give high values
[3] = molecular target: L-lactate dehydrogenase (Plasmodium falciparum (isolate CDC / Honduras)) (UniProt Q27743); test: PfLDH activity inhibition – cell lysate, 3D7 strain, counter-screen for P. falciparum growth inhibition project (AID 2304);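 also: 0% = vehicle and 100% = reference inhibitor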; conditions: P. falciparum 3D7 crude extract, LDH APAD/NBT absorbance; at 2 µM; hits give high values
L-lactate dehydrogenase (Plasmodium falciparum (isolate CDC / Honduras)), sequence (Q27743 whole entry, looked up): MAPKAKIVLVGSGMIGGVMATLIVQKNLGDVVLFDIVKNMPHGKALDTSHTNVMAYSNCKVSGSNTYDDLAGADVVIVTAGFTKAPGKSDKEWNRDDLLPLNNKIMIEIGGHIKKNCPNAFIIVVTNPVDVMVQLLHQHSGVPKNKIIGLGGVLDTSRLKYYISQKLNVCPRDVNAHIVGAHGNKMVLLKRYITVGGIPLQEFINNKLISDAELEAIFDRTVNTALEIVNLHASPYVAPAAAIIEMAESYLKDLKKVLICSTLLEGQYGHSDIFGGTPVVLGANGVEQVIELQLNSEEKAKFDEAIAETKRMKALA

[4] = inhibition of 3D7 malaria parasite growth – strain 3D7 (AID 2306);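 also: 0% = DMSO wells and 100% = chloroquine plus artemisinin control wells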; conditions: P. falciparum 3D7 erythrocytic growth, LDH absorbance, 72 h; at 2 µM; hits give high values
[5] = molecular target: Calcium-dependent protein kinase 1 (Plasmodium falciparum (isolate 3D7)) (UniProt P62344); test: PfCDPK1 kinase inhibitors, biochemical, TCAMS library (AID 1159585; cut-off not given, nearly all actives have IC50 up to about 0.98 µM;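 also: inhibitors leave more ATP so luminescence rises with inhibition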); conditions: recombinant PfCDPK1, Kinase-Glo ATP depletion luminescence
Calcium-dependent protein kinase 1 (Plasmodium falciparum (isolate 3D7)), sequence (P62344 whole entry, looked up): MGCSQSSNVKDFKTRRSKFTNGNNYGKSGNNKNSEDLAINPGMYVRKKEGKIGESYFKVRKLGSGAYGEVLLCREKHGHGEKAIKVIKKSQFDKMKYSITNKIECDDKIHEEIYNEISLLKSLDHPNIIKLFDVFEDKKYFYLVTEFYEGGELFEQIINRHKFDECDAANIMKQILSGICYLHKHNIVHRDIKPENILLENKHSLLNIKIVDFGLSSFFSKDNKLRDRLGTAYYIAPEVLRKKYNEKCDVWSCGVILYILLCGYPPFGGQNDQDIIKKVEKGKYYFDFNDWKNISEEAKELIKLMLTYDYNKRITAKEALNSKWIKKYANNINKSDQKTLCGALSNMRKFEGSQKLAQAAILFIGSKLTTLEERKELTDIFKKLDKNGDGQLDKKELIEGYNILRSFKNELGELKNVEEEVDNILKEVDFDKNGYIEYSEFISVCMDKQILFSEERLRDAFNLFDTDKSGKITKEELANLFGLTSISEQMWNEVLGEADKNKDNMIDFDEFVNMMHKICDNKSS

[6] = molecular target: Plasmodium falciparum protein kinase 6 (PK6, PF3D7_1337100) (UniProt Q8IDW1); test: PfPK6 kinase inhibitors, biochemical, TCAMS library (AID 1159586); conditions: recombinant PfPK6, Kinase-Glo ATP depletion luminescence
Plasmodium falciparum protein kinase 6 (PK6, PF3D7_1337100), sequence (Q8IDW1 1-305): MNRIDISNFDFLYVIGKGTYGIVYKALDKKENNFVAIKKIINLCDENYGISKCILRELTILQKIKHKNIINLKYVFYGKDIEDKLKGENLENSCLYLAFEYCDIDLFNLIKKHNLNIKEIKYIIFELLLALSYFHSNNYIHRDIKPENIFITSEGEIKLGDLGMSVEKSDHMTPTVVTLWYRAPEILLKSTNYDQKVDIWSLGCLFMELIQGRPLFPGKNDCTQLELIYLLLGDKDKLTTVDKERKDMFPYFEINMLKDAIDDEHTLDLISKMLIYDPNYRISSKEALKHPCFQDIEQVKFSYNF

[7] = molecular target: Protein kinase 7 (PK7), Plasmodium falciparum 3D7 (PF3D7_0213400) (UniProt Q7YTF7); test: inhibition of Plasmodium PK7 catalytic activity – biochemical, TCAMS antimalarial set, Kinase-Glo luminescence (AID 1159587); conditions: recombinant PfPK7, Kinase-Glo ATP depletion luminescence
Protein kinase 7 (PK7), Plasmodium falciparum 3D7 (PF3D7_0213400), sequence (Q7YTF7 1-343): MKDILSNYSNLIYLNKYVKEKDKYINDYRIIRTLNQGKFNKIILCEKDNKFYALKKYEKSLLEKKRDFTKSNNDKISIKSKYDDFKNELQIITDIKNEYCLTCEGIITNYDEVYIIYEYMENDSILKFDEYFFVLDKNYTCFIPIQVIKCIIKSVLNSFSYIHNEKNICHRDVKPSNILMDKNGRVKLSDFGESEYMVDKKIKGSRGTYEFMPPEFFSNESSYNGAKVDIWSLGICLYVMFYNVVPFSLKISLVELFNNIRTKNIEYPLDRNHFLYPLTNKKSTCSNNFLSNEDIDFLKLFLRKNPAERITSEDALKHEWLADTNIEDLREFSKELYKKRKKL

[8] = molecular target: Calcium-dependent protein kinase 4 (Plasmodium falciparum (isolate 3D7)) (UniProt Q8IBS5); test: PfCDPK4 kinase inhibitors, biochemical, TCAMS library (AID 1159588; cut-off not given, nearly all actives have IC50 up to about 0.91 µM); conditions: recombinant PfCDPK4, Kinase-Glo ATP depletion luminescence
Calcium-dependent protein kinase 4 (Plasmodium falciparum (isolate 3D7)), sequence (Q8IBS5 whole entry, looked up): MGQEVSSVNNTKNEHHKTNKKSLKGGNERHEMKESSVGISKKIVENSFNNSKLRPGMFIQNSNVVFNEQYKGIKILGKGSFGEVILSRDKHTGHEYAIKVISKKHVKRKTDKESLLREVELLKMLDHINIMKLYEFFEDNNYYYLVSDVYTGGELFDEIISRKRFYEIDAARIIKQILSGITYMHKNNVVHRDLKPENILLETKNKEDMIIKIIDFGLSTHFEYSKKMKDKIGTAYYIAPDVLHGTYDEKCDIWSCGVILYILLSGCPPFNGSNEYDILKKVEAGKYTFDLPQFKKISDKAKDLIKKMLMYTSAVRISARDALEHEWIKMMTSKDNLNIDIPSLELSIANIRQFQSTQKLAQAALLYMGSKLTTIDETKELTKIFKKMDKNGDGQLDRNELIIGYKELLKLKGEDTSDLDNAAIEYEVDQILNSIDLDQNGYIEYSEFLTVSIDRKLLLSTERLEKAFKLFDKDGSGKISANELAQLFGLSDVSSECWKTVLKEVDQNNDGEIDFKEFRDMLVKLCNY

CCN1CCC(N2CCC(C(=O)Nc3cccc(-c4cccc(Cl)c4)c3)CC2)CC1
inactive: inhibition [3] -1% | outcome [5] | outcome [6] | outcome [7] | outcome [8]
active: growth inhibition [1] 82% | inhibition [2] 54% | growth inhibition [4] 91%

Cc1cccc2[nH]c(-c3ccc(-c4cccc(NC(=O)CCc5cnc[nH]5)c4)s3)nc12
inactive: inhibition [2] 2% | inhibition [3] -4% | outcome [5] | outcome [6] | outcome [7] | outcome [8]
active: growth inhibition [1] 70% | growth inhibition [4] 94%

CCOc1ccccc1NC(=O)C(Sc1nc(C)cc(C)c1C#N)c1ccccc1 (stereo not given)
inactive: inhibition [2] -1% | inhibition [3] -3% | outcome [5] | outcome [6] | outcome [7] | outcome [8]
active: growth inhibition [1] 98% | growth inhibition [4] 99%

CC(C)c1sc(N2CCN(C)CC2)nc1C(=O)NCCc1ccc(Br)cc1
inactive: inhibition [2] -1% | inhibition [3] -1% | outcome [5] | outcome [6] | outcome [7] | outcome [8]
active: growth inhibition [1] 60% | growth inhibition [4] 89%

CCN(CCCN1CCCCC1)c1cc(C)nc(Nc2cc(C(F)(F)F)ccc2C)n1
inactive: growth inhibition [1] 41% | inhibition [2] 35% | inhibition [3] -2% | outcome [5] | outcome [6] | outcome [7] | outcome [8]
active: growth inhibition [4] 96%

Cc1ccc(NC(=O)NC2CCN(CCCCCNC(=O)[C@@H]3C[C@H]3c3ccc(Cl)c(Cl)c3)CC2)cc1
inactive: growth inhibition [1] 19% | inhibition [2] 35% | inhibition [3] 1% | outcome [5] | outcome [6] | outcome [7] | outcome [8]
active: growth inhibition [4] 101%

CCOC(=O)c1cccc(N/C(N)=N/c2nc(C)cc(NCCc3ccccc3)n2)c1
inactive: inhibition [2] 21% | inhibition [3] -6% | outcome [5] | outcome [6] | outcome [7] | outcome [8]
active: growth inhibition [1] 72% | growth inhibition [4] 102%

COc1cc(C)cc(CN2CCC(Cc3ccccc3)CC2)c1O
active: growth inhibition [1] 94% | growth inhibition [4] 97%
inactive: inhibition [2] 35% | inhibition [3] 0% | outcome [5] | outcome [6] | outcome [7] | outcome [8]

CC(C)Cn1c(Sc2ccc(C#N)c([N+](=O)[O-])c2)nnc1-c1ccc(N(C)C)cc1
inactive: inhibition [2] 4% | inhibition [3] 4% | outcome [5] | outcome [6] | outcome [7] | outcome [8]
active: growth inhibition [1] 98% | growth inhibition [4] 98%

CC1CN(c2cc(=O)n(Cc3ccc(NC(=O)Nc4ccc(-c5ccccc5)cc4)cc3)cn2)CC(C)N1 (stereo not given)
inactive: growth inhibition [1] 20% | inhibition [2] 0% | inhibition [3] -1% | outcome [5] | outcome [6] | outcome [7] | outcome [8]
active: growth inhibition [4] 87%

O=[N+]([O-])c1ccccc1C=NNc1ccnc2ccc(C(F)(F)F)cc12
inactive: growth inhibition [1] 36% | inhibition [2] 6% | inhibition [3] -3% | outcome [5] | outcome [6] | outcome [7] | outcome [8]
active: growth inhibition [4] 100%

CN1CCCN(c2ccnc3cc4c(cc23)N(C(=O)c2ccc(Cl)cc2)CC4)CC1
active: growth inhibition [4] 100%
inactive: growth inhibition [1] 0% | inhibition [2] 0% | inhibition [3] 4% | outcome [5] | outcome [6] | outcome [7] | outcome [8]

COc1ccc(S(=O)(=O)N2CCCc3ccc(Br)cc32)cc1N1CCN(C(=O)C(Cl)(Cl)Cl)CC1
inactive: inhibition [2] 23% | inhibition [3] 2% | outcome [5] | outcome [6] | outcome [7] | outcome [8]
active: growth inhibition [1] 93% | growth inhibition [4] 97%

CC(C)OC(=O)c1ccc(NC(=O)N[C@@H](Cc2ccc(O)cc2)C(=O)NC2C[C@H]3CC[C@@H](C2)N3Cc2ccccc2)cc1 (stereo not given in full)
inactive: growth inhibition [1] 19% | inhibition [2] 0% | inhibition [3] -5% | outcome [5] | outcome [6] | outcome [7] | outcome [8]
active: growth inhibition [4] 92%

COc1nc2c(N3CCN(CCNCc4ccc5c(n4)NC(=O)CO5)CC3)ccnc2cc1F
active: growth inhibition [4] 101%
inactive: growth inhibition [1] 9% | inhibition [2] 18% | inhibition [3] -2% | outcome [5] | outcome [6] | outcome [7] | outcome [8]

N=C1C=C(N)C(=O)c2ccccc21
active: growth inhibition [1] 85% | inhibition [2] 99% | growth inhibition [4] 81%
inactive: inhibition [3] -2% | outcome [5] | outcome [6] | outcome [7] | outcome [8]

COc1ccc(CN2CCCN(Cc3cccc(C(=O)Nc4ccc(C(C)(C)C)cc4)c3)CC2)cc1
active: growth inhibition [4] 98%
inactive: growth inhibition [1] 3% | inhibition [2] 46% | inhibition [3] 2% | outcome [5] | outcome [6] | outcome [7] | outcome [8]

CCN(CC)CCN(Cc1ccc(-c2ccc(C(F)(F)F)cc2)cc1)C(=O)Cn1c(SCc2ccc(F)cc2)nc(=O)c2sccc21
active: growth inhibition [1] 65% | inhibition [2] 51% | growth inhibition [4] 101%
inactive: inhibition [3] -1% | outcome [5] | outcome [6] | outcome [7] | outcome [8]

O=C(Nc1ccccc1)N1CCOC(CCN2CCC(F)(F)CC2)(c2ccc(Cl)c(Cl)c2)C1 (stereo not given)
inactive: inhibition [2] 20% | inhibition [3] 3% | outcome [5] | outcome [6] | outcome [7] | outcome [8]
active: growth inhibition [1] 100% | growth inhibition [4] 102%

Cc1nc2ccc3nc(NC(=O)c4ccno4)sc3c2s1
active: growth inhibition [1] 97% | growth inhibition [4] 99%
inactive: inhibition [2] 6% | inhibition [3] 1% | outcome [5] | outcome [6] | outcome [7] | outcome [8]

CC1CN(Cc2cccc(F)c2)CCN1c1ccc(NC(=O)c2cccs2)cc1 (stereo not given)
active: growth inhibition [1] 96% | growth inhibition [4] 96%
inactive: inhibition [2] -1% | inhibition [3] -2% | outcome [5] | outcome [6] | outcome [7] | outcome [8]

CN1CCN(Cc2cc(NC(=O)c3ccc(-c4ccc(Cl)cc4Cl)cc3)ccc2-c2ccccc2)CC1
inactive: growth inhibition [1] 21% | inhibition [3] 3% | outcome [5] | outcome [6] | outcome [7] | outcome [8]
active: inhibition [2] 52% | growth inhibition [4] 95%

NCCc1cccc(-c2cnc3[nH]cc(-c4ccc(C(=O)O)cc4)c3c2)c1
inactive: inhibition [2] 4% | inhibition [3] -2% | outcome [5] | outcome [6] | outcome [7] | outcome [8]
active: growth inhibition [1] 98% | growth inhibition [4] 99%

CCC(C)(C)C1CCc2[nH]c3ccccc3c(=O)c2C1 (stereo not given)
inactive: inhibition [2] 16% | inhibition [3] -4% | outcome [5] | outcome [6] | outcome [7] | outcome [8]
active: growth inhibition [1] 96% | growth inhibition [4] 97%

CCOC(=O)c1c(-c2ccccc2)[nH]c2c(sc3ccccc32)c1=O
inactive: inhibition [2] 2% | inhibition [3] -5% | outcome [5] | outcome [6] | outcome [7] | outcome [8]
active: growth inhibition [1] 65% | growth inhibition [4] 97%

CC(C)C1C(O)=C(c2ccc3ccccc3c2)C(=O)N1Cc1cccc(F)c1 (stereo not given)
active: growth inhibition [1] 82% | growth inhibition [4] 97%
inactive: inhibition [2] 3% | inhibition [3] 3% | outcome [5] | outcome [6] | outcome [7] | outcome [8]

O=C(CCc1cccnc1)Nc1cccc(-c2ccc(-c3nc4ccc(C(F)(F)F)cc4[nH]3)cc2)c1
inactive: growth inhibition [1] -5% | inhibition [2] 38% | inhibition [3] 3% | outcome [5] | outcome [6] | outcome [7] | outcome [8]
active: growth inhibition [4] 93%

O=C(NCc1ccc(F)cc1)Nc1ccc(-c2cccc(-c3nc4ccc(F)cc4[nH]3)c2)cc1
inactive: inhibition [2] 31% | inhibition [3] -1% | outcome [5] | outcome [6] | outcome [7] | outcome [8]
active: growth inhibition [1] 99% | growth inhibition [4] 100%

Cc1ccc(NC(=O)NC2CCN(CCC(NC(=O)Cc3ccccc3)c3ccc(Cl)c(Cl)c3)CC2)cc1 (stereo not given)
active: growth inhibition [4] 100%
inactive: growth inhibition [1] 2% | inhibition [2] 16% | inhibition [3] -1% | outcome [5] | outcome [6] | outcome [7] | outcome [8]

COc1ccc(C)c(Nc2ccnc(Nc3cccc(-c4nc5ccccc5[nH]4)c3)n2)c1
active: growth inhibition [4] 98%
inactive: growth inhibition [1] 35% | inhibition [2] 27% | inhibition [3] -1% | outcome [5] | outcome [6] | outcome [7] | outcome [8]

COc1ccc(C(=O)CCC(=O)N(Cc2ccc(-c3ccc(CNCc4cccnc4)cn3)cc2)C2CCN(Cc3ccccc3)CC2)cc1F
active: growth inhibition [4] 94%
inactive: growth inhibition [1] 26% | inhibition [2] 30% | inhibition [3] 3% | outcome [5] | outcome [6] | outcome [7] | outcome [8]

O=S(=O)(Nc1cc2c(cc1O)CCN(C1CCC1)CC2)c1ccc(-c2ccc(F)cc2)cc1
inactive: inhibition [2] 16% | inhibition [3] -1% | outcome [5] | outcome [6] | outcome [7] | outcome [8]
active: growth inhibition [1] 99% | growth inhibition [4] 101%

COc1ccc(CNc2cc(C)nc3sc4c(c23)CCC2(C4)OCCO2)cc1
inactive: growth inhibition [1] 2% | inhibition [2] 4% | inhibition [3] -7% | outcome [5] | outcome [6] | outcome [7] | outcome [8]
active: growth inhibition [4] 96%

CN(C)CC(=O)N(Cc1ccc(Cl)c(Cl)c1)Cc1csc(-c2ccc(CNCc3ccccc3)cc2)n1
active: growth inhibition [4] 96%
inactive: growth inhibition [1] 32% | inhibition [2] 30% | inhibition [3] 4% | outcome [5] | outcome [6] | outcome [7] | outcome [8]

Cc1cccc2[nH]c(-c3ccc(-c4cccc(NC(=O)Nc5ccc(F)c(F)c5F)c4)cc3)nc12
inactive: inhibition [2] 40% | inhibition [3] 2% | outcome [5] | outcome [6] | outcome [7] | outcome [8]
active: growth inhibition [1] 89% | growth inhibition [4] 100%

O=C(/C=C/c1ccc(F)cc1)NC1CCC(CCN2CCc3ccc(-n4cccn4)cc3CC2)CC1 (stereo not given)
inactive: growth inhibition [1] 16% | inhibition [2] 23% | inhibition [3] 3% | outcome [5] | outcome [6] | outcome [7] | outcome [8]
active: growth inhibition [4] 89%

NS(=O)(=O)NCCCN1CCN(c2ccccc2)CC1
active: growth inhibition [1] 73% | growth inhibition [4] 90%
inactive: inhibition [2] 2% | inhibition [3] -2% | outcome [5] | outcome [6] | outcome [7] | outcome [8]

Cc1cc(N2CCN(C3CCCCC3)CC2)nc2cccc(O)c12
inactive: growth inhibition [1] 37% | inhibition [2] 12% | inhibition [3] -3% | outcome [5] | outcome [6] | outcome [7] | outcome [8]
active: growth inhibition [4] 101%

COc1ccc(-c2ccc(CNC(=O)c3ccc(Cl)cc3)c(F)c2)cc1CN1CCCN(C)CC1
active: growth inhibition [4] 99%
inactive: growth inhibition [1] 48% | inhibition [2] 25% | inhibition [3] -5% | outcome [5] | outcome [6] | outcome [7] | outcome [8]

CCCOC(=O)c1ccc(OCCCON2C(N)=NC(N)=NC2(C)C)cc1
active: growth inhibition [1] 97% | inhibition [2] 61% | growth inhibition [4] 95%
inactive: inhibition [3] 6% | outcome [5] | outcome [6] | outcome [7] | outcome [8]
